The values that follow come from PubChem BioAssay (NCATS).

Inconclusive results are not listed. Activity calls are given as the source filed them. Calls follow the shape of the dose curve; as a rule, active = well fitted curve in the direction sought with a large enough effect; inconclusive = small, poorly fitted or top-dose-only effect, or another doubt; inactive = no such curve, though single readings can be large; an effect the other way counts as inactive or inconclusive.

Assay [1] addresses Rap guanine nucleotide exchange factor 3 (Homo sapiens) (UniProt O95398). The experiment in a line: Confirmatory qHTS for antagonist of cAMP-regulated guanine nucleotide exchange factor 3 (EPAC1) (AID 1645880). Also: nearly all actives have a fitted effect of over 55% in size. Also: potency is read from the fitted curve at half-maximal effect. The settings on record: EPAC1 Rap1B-BODIPY-GDP exchange, fluorescence; activity, negative = inhibition: at 115 µM (top of the series). The gist of the method: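 Released BODIPY-GDP fluoresces less than Rap1-bound BODIPY-GDP; the signal is followed at 480/540 nm at 5-min intervals over 30 min, after 5 min at room temperature. Reactions contain 100 nM EPAC1, 250 nM RAP1B-BODIPY-GDP and 50 uM GDP; results are normalized to ATA and DMSO.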
In general terms: Quantitative high-throughput screening tests each substance at several concentrations.

Assay [2] shares this target. The assay can be described thus: Confirmatory qHTS for agonist of cAMP-regulated guanine nucleotide exchange factor 3 (EPAC1) (AID 1645881).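 Also: EPAC1 catalysed release of BODIPY-GDP from Rap1B seen as fluorescence loss; nearly all actives have a fitted effect of over 75% in size.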 The conditions noted are these: EPAC1 Rap1B BODIPY-GDP exchange fluorescence; series mostly up to 154 µM.
In assay [3] the target is Rap guanine nucleotide exchange factor 4 (Homo sapiens) (UniProt Q8WZA2). The experiment in a line: Confirmatory qHTS for agonist of cAMP-regulated guanine nucleotide exchange factor 4 (EPAC2) (AID 1645884).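 Also: nucleotide exchange releases bodipy-GDP from Rap1 and this lowers its fluorescence; nearly all actives have a fitted effect of over 65% in size.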 The settings on record: EPAC2 GEF activity, Rap1B-BODIPY-GDP fluorescence; series mostly up to 154 µM.
For assay [4], the target named is Rap guanine nucleotide exchange factor 3 (Homo sapiens) (UniProt O95398). The assay can be described thus: Counterscreen qHTS for antagonist of cAMP-regulated guanine nucleotide exchange factor 3 (EPAC1) (AID 1645888). The conditions noted are these: Rap1B-BODIPY-GDP nucleotide exchange, fluorescence; series mostly up to 154 µM. The gist of the method: (§1)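 Rap1B-BODIPY-GDP 250 nM + GDP 50 uM; cpds 7-pt, final 9.74 nM–152 uM (activator mode) or from 7.32 nM upwards (inhibitor mode); RT; FI 480/540 nm at 5 and 30 min, then ± cAMP, reread.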

Assay [5] has the same target. The assay can be described thus: Counterscreen qHTS for agonist of cAMP-regulated guanine nucleotide exchange factor 3 (EPAC1) (AID 1645889). Also: nearly all actives have a fitted effect of over 40% in size. The conditions noted are these: EPAC1 Rap1B-BODIPY-GDP exchange, fluorescence; series mostly up to 154 µM. The gist of the method:
as §1
A general note: A counterscreen serves to expose hits that act by an unwanted route or on another target.

Sequence of Rap guanine nucleotide exchange factor 3 (Homo sapiens) (O95398 whole entry, looked up): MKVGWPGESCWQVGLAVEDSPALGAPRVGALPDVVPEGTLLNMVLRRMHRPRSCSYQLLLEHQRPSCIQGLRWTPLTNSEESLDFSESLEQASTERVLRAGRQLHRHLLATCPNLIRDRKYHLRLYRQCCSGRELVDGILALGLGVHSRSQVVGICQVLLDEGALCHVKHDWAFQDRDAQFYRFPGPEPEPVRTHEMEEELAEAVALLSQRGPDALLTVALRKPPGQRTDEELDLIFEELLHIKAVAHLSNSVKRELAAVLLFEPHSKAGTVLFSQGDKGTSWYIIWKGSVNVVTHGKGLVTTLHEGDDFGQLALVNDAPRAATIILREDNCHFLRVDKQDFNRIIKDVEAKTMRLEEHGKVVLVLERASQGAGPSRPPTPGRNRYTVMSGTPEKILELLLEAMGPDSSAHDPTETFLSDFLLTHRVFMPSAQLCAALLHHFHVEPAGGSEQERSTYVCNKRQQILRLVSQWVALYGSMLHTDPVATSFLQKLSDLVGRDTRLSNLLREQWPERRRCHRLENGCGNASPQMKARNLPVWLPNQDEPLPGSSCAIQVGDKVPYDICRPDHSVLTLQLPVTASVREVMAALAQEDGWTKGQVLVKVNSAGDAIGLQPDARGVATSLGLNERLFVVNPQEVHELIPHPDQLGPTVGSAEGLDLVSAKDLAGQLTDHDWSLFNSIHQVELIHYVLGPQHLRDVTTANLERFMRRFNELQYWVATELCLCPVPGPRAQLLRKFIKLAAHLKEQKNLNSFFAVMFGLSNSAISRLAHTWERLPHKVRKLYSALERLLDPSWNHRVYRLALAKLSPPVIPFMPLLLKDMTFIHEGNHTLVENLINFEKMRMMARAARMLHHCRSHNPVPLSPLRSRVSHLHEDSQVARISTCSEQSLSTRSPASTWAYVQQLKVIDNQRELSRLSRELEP
Sequence of Rap guanine nucleotide exchange factor 4 (Homo sapiens) (Q8WZA2 whole entry, looked up): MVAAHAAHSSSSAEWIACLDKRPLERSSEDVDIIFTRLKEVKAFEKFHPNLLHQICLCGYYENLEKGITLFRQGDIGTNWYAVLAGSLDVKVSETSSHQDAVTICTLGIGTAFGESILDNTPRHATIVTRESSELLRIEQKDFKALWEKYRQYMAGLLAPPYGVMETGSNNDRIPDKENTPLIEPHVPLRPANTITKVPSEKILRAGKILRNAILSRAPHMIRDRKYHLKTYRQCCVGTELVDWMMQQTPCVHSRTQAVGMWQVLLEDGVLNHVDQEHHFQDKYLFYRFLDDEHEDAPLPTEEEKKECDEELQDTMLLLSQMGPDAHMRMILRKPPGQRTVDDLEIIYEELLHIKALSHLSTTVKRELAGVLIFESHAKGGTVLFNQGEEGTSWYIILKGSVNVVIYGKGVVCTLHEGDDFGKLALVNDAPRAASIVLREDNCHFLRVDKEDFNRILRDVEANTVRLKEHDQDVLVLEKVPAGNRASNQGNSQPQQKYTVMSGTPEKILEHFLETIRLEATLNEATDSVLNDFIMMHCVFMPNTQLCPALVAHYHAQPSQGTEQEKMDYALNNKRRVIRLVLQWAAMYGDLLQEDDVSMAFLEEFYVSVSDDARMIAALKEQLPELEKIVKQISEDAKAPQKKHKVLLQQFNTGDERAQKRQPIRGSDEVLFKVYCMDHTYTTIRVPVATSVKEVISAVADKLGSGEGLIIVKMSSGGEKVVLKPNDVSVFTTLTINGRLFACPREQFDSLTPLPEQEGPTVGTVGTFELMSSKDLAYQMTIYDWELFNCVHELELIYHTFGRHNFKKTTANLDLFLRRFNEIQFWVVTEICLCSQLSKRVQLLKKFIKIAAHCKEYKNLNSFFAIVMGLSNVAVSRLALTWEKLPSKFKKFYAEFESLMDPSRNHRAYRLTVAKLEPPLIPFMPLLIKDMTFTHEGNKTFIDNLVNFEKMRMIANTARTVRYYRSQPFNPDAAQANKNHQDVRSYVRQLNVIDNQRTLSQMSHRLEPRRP

For the compound `Cc1ccc(Cc2c(-c3cccc(Cl)c3)nc3ccc(Br)cn23)cc1`, the Potency in assay [1] is 75.7 µM (active). The Potency result in assay [2], in assay [3], in assay [4] and in assay [5] was “inactive” each time.

Regarding `Nc1nc2c(ncn2[C@@H]2O[C@H](CNS(=O)(=O)N3CCCC3)[C@@H](O)[C@H]2O)c(=O)[nH]1`, the Potency entry in assay [1], in assay [2], in assay [3], in assay [4] and in assay [5] was “inactive” each time.

For `CC(=O)NC(c1cccc(F)c1)c1nc(-c2cccs2)cs1` (stereo not given), the Potency entry in assay [1], in assay [2], in assay [3], in assay [4] and in assay [5] was “inactive” throughout.
